Potency and outcome data for six compounds are collected here from PubChem BioAssay (Tox21).

Structures are written as SMILES. Records with an inconclusive call do not appear. Calls of active or inactive are those of the source. Unless noted, calls come from the whole dose curve.

A short description of experiment [1]: Nuclear factor erythroid 2-related factor 2/antioxidant responsive element (Nrf2/ARE) small molecule agonists: luciferase reporter gene qHTS assay in human keratinocytes (AID 1919969; note: nearly all actives have a fitted effect of over 35% in size). (In general: A reporter such as luciferase makes a cellular process visible.)
The target of experiment [2] is Gonadotropin-releasing hormone receptor (Homo sapiens) (UniProt P30968). Description: Human gonadotropin-releasing hormone receptor (GnRHR) small molecule agonists, calcium flux assay in GnRHR-HEK293 cells (AID 1920063). Note: nearly all actives have a fitted effect of over 35% in size. The essentials:
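Intracellular calcium rise is the read-out: engineered human GnRHR HEK293 cells, dye-loaded, are exposed to DMSO-dissolved compounds and fluorescence at Ex/Em 480/540 is tracked for 3 min.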
On the technique in general: Calcium assays in cells follow changes in intracellular calcium, usually with a dye or a luminescent sensor.

For experiment [3], the target named is KiSS-1 receptor (Homo sapiens) (UniProt Q969F8). Nature of the experiment: Human kisspeptin (KISS1R) small molecule agonists, calcium flux assay in KISS1R-HEK293 cells (AID 1920064; active = well fitted activation curve with a large enough effect in the repeat runs). The essentials: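 Concentration-response testing used 15 concentrations in triplicate on human KISS1R-expressing HEK293 cells. Calcium-dependent fluorescence (Ex/Em 480/540) was followed kinetically for 3 min after compound transfer.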

A short description of experiment [4]: G protein-coupled receptor (GPCR) small molecule agonists, calcium flux assay: HEK293 wild type cell line counter screen (AID 1920065). In short, it runs like this:
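Fluorescence intensity signals activation. After overnight (18 h) culture and a 1 h calcium dye load at 37 C, compounds are added by pin tool and the plate read at 480/540 nm for 3 min in 1 s steps.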

A short description of experiment [5]: p53 small molecule agonists, cell-based qHTS assay with human liver microsomes (AID 1963577). The essentials:
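Compounds act here after metabolic activation: human liver microsomes and NADPH, both at 0.5 mg/mL final, were co-added to p53RE-bla cells. Incubation ran 16 h at 37 C, followed by LiveBLAzer detection.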

Experiment [6] in a line: p53 small molecule agonists, cell-based qHTS assay with rat liver microsomes (AID 1963578). In short, it runs like this: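 Read-out is beta-lactamase reporter fluorescence (LiveBLAzer, 2 h, room temperature, dark) in p53RE-bla cells treated 16 h at 37 C with compound, rat liver microsomes and NADPH, both 0.5 mg/mL final.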
(qHTS replaces the single test concentration by a dilution series.)

Experiment [7] is described as follows: p53 small molecule agonists, cell-based qHTS assay with human liver microsomes: qHTS cell viability counter screen (AID 1963579). Note: nearly all actives have a fitted effect of over 45% in size. In short, it runs like this:
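Cells carrying the p53 response-element beta-lactamase reporter are treated for 16 h at 37 C with test compounds in the presence of human liver microsomes and NADPH (both 0.5 mg/mL final); ATP-based CellTiter-Glo luminescence then reports viability.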

Experiment [8] can be described thus: p53 small molecule agonists, cell-based qHTS assay with rat liver microsomes: qHTS cell viability counter screen (AID 1963580). Note: nearly all actives have a fitted effect of over 45% in size. The essentials:
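Rat liver microsome (0.5 mg/mL final) and NADPH (0.5 mg/mL final) co-incubation with compounds for 16 h at 37 C on HCT-116 p53RE-bla cells; cytotoxicity taken from intracellular ATP luminescence.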

Experiment [9] can be described thus: p53 small molecule agonists, cell-based qHTS assay: qHTS cell viability counter screen (AID 1963581). Note: nearly all actives have a fitted effect of over 45% in size. The essentials:
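Luminescence from CellTiter-Glo, reflecting ATP content, serves as the cytotoxicity measure; it is taken after the 2 h reporter substrate step in HCT-116 p53RE-bla cells dosed for 16 h at 37 C.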

The target in experiment [10] is 5-hydroxytryptamine receptor 2A (Homo sapiens) (UniProt P28223). Nature of the experiment: 5-hydroxytryptamine receptor 2A (HTR2A) small molecule antagonists, cell-based qHTS assay (AID 1963586). Note: nearly all actives have a fitted effect of over 45% in size. In short, it runs like this: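 CHO cells stably expressing human HTR2A were plated for 18 h at 37 C, then loaded with calcium dye for 1 h. Compounds were preincubated 5 min at room temperature before DOI (4 nM solution) was added. Kinetic fluorescence was read for 3 min.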

Experiment [11] shares this target. Description: 5-hydroxytryptamine receptor 2A (HTR2A) small molecule agonists, cell-based qHTS assay (AID 1963587). Note: nearly all actives have a fitted effect of over 30% in size. In short, it runs like this:
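Kinetic calcium-flux fluorescence (2 min, 1 sec intervals) after compound addition in agonist mode. HTR2A-CHO cells were cultured 18 h, then dye-loaded 1 h at 37 C.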

In experiment [12] the target is Muscarinic acetylcholine receptor M1 (Homo sapiens) (UniProt P11229). Description: Cholinergic receptor muscarinic 1 (CHRM1) small molecule agonists, cell-based qHTS assay (AID 1963589). Note: nearly all actives have a fitted effect of over 35% in size. In short, it runs like this:
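Fluorescent calcium dye reports M1 activation in stably transfected CHO cells. Compounds, 15 concentrations, added after 1 h dye loading at 37 C; kinetic reading at 1 sec intervals.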

Experiment [13] can be described thus: cAMP Responsive Elements (CRE) small molecule agonists, cell-based qHTS assay (AID 1963590). The essentials:
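Compound exposure lasted 3 h at 37 C/5% CO2 in CRE-bla HEK 293T cells grown in assay medium with 10% dialyzed FBS and 25 mM HEPES. Reporter signal came from LiveBLAzer B/G FRET substrate, 2 h, room temperature.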

Experiment [14] can be described thus: cAMP Responsive Elements (CRE) small molecule antagonists, cell-based qHTS assay (AID 1963591; active = well fitted inhibition curve with a large enough effect in the signal ratio in the repeat runs, not every such curve was filed as active; the % refers to the signal ratio). In short, it runs like this: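 Stimulation used NKH477 at a final 0.25 uM for 3 h in compound-treated CRE-bla HEK293T cells, seeded 18 h beforehand. Reporter activity was measured with LiveBLAzer B/G FRET substrate after 2 h at room temperature.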
Experiment [15] has as its target Beta-2 adrenergic receptor (Homo sapiens) (UniProt P07550). Description: Adrenergic beta2 receptor (ADRB2) small molecule antagonists, cell-based qHTS assay (AID 1963592). Note: nearly all actives have a fitted effect of over 50% in size. Note: potency is the fitted concentration of half-maximal effect. In short, it runs like this:
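Assay format: CHO-ADRB2 cells, 18-20hr seeding at 37C/5% CO2, then compound plus 1nM isoproterenol agonist mix for 0.5hr RT. Homogeneous time-resolved fluorescence cAMP detection after 1hr, expressed as 665/615 nm ratio.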

The target in experiment [16] is D(2) dopamine receptor (Homo sapiens) (UniProt P14416). Nature of the experiment: Dopamine D2 receptor (DRD2) small molecule agonists, cell-based qHTS assay (AID 1963594). Note: nearly all actives have a fitted effect of over 35% in size. The essentials: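 cAMP accumulation in DRD2-HEK293 cells measured by HTRF after 1 h detection; compounds added 10 min before NKH477 (200nM […]) forskolin-analogue stimulation, 30 min at room temperature, with Ro20-1724 present at 0.1 mM final.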

Experiment [17] has the same target. Description: Dopamine D2 receptor (DRD2) small molecule antagonists, cell-based qHTS assay (AID 1963595; active = well fitted inhibition curve with a large enough effect in the signal ratio in the repeat runs, with a control signal flat; the % refers to the signal ratio). The essentials: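 Antagonism was scored as restored cAMP in HEK293-DRD2 cells. These cells were stimulated with 200 nM NKH477 and 12 nM quinpirole for 30 min at room temperature, in the presence of 0.1 mM Ro20-1724.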
A short description of experiment [18]: p53 small molecule agonists, cell-based qHTS assay (AID 1963582; active = well fitted activation curve with a large enough effect in the signal ratio in the repeat runs, not every such curve was filed as active; the % refers to the signal ratio). The essentials: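 After plating, p53RE-bla cells sat 5 h in the incubator; compounds or DMSO vehicle were pinned in; a 16 h incubation at 37 C followed; FRET substrate was added and, 2 h later at RT, fluorescence was measured.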
Experiment [19] deals with Muscarinic acetylcholine receptor M1 (Homo sapiens) (UniProt P11229). Nature of the experiment: Cholinergic receptor muscarinic 1 (CHRM1) small molecule antagonists, cell-based qHTS assay (AID 1963588). Note: nearly all actives have a fitted effect of over 40% in size. The essentials:
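Compounds were tested at 15 concentrations in three independent runs. Dye-loaded CHRM1-CHO cells were exposed 5 min at room temperature before stimulation by acetylcholine added at 50nM. Intracellular calcium was read kinetically on FDSS for 3 min.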

Chain of Beta-2 adrenergic receptor (Homo sapiens) (P07550 whole entry, looked up): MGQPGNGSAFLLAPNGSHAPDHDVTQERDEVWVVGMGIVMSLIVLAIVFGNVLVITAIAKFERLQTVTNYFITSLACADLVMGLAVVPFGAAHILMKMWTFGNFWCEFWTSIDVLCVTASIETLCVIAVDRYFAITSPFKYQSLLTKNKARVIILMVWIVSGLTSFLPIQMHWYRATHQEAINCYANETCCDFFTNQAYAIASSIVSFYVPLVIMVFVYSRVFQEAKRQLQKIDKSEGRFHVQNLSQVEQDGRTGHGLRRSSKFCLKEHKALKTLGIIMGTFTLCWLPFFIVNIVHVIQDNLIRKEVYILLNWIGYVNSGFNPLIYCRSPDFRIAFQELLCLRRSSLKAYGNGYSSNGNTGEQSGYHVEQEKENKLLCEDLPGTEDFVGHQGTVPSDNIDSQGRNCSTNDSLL
Chain of D(2) dopamine receptor (Homo sapiens) (P14416 whole entry, looked up): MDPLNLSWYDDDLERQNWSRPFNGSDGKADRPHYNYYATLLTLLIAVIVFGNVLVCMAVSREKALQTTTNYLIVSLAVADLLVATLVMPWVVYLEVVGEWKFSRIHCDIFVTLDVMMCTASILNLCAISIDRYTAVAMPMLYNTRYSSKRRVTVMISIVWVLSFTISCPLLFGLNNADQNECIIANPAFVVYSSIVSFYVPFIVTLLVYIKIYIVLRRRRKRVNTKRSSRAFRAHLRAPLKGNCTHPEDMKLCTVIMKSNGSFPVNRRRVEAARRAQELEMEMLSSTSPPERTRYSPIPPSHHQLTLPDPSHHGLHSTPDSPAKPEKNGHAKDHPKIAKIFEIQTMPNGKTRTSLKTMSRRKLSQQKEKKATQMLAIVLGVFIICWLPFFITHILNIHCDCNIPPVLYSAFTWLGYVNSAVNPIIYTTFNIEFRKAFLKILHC
Chain of 5-hydroxytryptamine receptor 2A (Homo sapiens) (P28223 whole entry, looked up): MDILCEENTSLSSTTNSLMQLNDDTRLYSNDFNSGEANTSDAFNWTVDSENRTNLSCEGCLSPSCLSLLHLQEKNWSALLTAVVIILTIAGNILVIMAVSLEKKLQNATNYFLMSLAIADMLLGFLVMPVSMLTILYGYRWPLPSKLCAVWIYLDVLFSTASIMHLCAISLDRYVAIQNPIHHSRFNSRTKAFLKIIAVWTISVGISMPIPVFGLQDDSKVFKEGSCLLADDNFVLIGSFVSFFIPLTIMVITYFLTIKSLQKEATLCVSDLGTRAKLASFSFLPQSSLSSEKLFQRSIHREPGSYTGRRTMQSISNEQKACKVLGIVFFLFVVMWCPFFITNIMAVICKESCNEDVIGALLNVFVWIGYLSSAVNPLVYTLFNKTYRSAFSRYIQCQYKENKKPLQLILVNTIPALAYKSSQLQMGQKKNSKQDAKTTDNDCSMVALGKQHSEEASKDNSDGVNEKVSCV
Chain of Muscarinic acetylcholine receptor M1 (Homo sapiens) (P11229 whole entry, looked up): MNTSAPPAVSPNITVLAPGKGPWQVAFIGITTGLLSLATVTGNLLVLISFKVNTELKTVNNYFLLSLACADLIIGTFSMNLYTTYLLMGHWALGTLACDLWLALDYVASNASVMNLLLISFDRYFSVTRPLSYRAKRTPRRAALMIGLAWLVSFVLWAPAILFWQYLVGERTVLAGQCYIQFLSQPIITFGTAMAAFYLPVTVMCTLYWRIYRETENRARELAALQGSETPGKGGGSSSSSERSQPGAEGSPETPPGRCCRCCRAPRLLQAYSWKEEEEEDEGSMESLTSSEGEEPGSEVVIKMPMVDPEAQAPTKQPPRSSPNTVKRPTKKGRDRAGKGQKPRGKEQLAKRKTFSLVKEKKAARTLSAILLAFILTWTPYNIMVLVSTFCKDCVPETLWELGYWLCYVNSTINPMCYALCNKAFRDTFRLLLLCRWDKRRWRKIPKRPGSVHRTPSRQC
Chain of KiSS-1 receptor (Homo sapiens) (Q969F8 whole entry, looked up): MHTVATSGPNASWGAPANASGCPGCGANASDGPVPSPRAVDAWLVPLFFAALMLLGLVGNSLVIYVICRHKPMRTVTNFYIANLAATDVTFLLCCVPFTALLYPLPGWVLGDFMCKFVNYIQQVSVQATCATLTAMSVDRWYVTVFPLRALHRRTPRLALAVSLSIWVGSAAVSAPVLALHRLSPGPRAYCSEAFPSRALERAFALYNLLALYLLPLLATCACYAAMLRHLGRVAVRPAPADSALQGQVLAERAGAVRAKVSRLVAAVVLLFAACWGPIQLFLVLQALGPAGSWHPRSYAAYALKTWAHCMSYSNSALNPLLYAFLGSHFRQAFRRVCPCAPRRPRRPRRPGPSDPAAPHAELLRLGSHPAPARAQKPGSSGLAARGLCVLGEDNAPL
Chain of Gonadotropin-releasing hormone receptor (Homo sapiens) (P30968 whole entry, looked up): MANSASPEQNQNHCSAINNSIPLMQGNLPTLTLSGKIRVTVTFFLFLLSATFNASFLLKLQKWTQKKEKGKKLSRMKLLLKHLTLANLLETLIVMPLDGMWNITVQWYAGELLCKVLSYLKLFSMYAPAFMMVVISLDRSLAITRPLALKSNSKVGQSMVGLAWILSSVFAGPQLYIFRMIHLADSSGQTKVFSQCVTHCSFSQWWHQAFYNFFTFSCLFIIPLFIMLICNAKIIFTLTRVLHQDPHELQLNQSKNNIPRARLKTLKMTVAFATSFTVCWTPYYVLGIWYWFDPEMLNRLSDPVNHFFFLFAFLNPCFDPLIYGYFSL

Turning to `OC(CCN1CCCCC1)(c1ccccc1)c1ccccc1`, the Potency result in [1], in experiment [2], in [5], in experiment [6], in experiment [7] and in experiment [8] was “inactive” in each case. Further, the Potency entry in [9], in experiment [10], in experiment [11], in experiment [12], in experiment [13] and in experiment [14] was “inactive” each time. The Potency entry in [15], in [16] and in experiment [17] was “inactive” throughout. Besides, the result in [3] and in [4] was inactive.
Turning to `CCCCCC[C@@H](O)C/C=C\CCCCCCCC(=O)OCC(O)CO` (stereo partly specified), the Potency entry in experiment [1], in experiment [2], in experiment [5], in experiment [6], in [7] and in experiment [8] was “inactive” each time. The Potency entry in experiment [9], in experiment [18], in [10], in experiment [11], in experiment [12] and in [15] was “inactive” throughout. Further, the Potency result in [16] and in experiment [17] was “inactive” in each case. Further, the result in [3] and in experiment [4] was inactive.
As for `CCCCCCCCCCCCCCCCCC(=O)OCCCCCCCCCCCCCC(C)C`, the Potency entry in experiment [1], in experiment [2], in [5], in experiment [6], in [7] and in [8] was “inactive” each time. Further, the Potency entry in experiment [9], in experiment [18], in [10], in [11], in experiment [19] and in [12] was “inactive” throughout. For the same compound, the Potency entry in [13], in experiment [14], in experiment [15] and in experiment [16] was “inactive” each time. Moreover, the outcome in [3] and in experiment [4] was inactive.
For the compound `COc1ccc([C@@H]2Sc3ccccc3N(CCN(C)C)C(=O)[C@@H]2OC(C)=O)cc1`, the Potency entry in experiment [1], in [2], in experiment [5], in [6], in experiment [7] and in experiment [8] was “inactive” in each case. The Potency result in experiment [9], in [18], in experiment [13], in experiment [15], in [16] and in experiment [17] was “inactive” each time. Besides, the result in experiment [3] and in [4] was inactive.
For `COc1ccc(NS(=O)(=O)c2ccc(N)cc2)nn1`, the Potency entry in experiment [1], in experiment [2], in experiment [5], in experiment [6], in experiment [7] and in experiment [8] was “inactive” throughout. Further, the Potency result in [9], in experiment [18], in experiment [10], in experiment [11], in experiment [19] and in [13] was “inactive” throughout. Also, the Potency entry in experiment [14], in experiment [15], in [16] and in [17] was “inactive” throughout. Also, the result in experiment [3] and in experiment [4] was inactive.
`COc1ccccc1OCC(O)CN1CCN(CC(=O)Nc2c(C)cccc2C)CC1` (stereo unspecified): the Potency result in experiment [1], in [2], in experiment [5], in experiment [6], in [7] and in experiment [8] was “inactive” each time. For the same compound, the Potency entry in experiment [9], in [18], in experiment [10], in [11], in [19] and in experiment [12] was “inactive” throughout. For the same compound, the Potency entry in experiment [13], in experiment [16] and in experiment [17] was “inactive” in each case. Moreover, the result in [3] and in [4] was inactive. In addition, in experiment [15], the Potency is 11.9 µM (active).
